Assay outcomes deposited in PubChem BioAssay by The Scripps Research Institute Molecular Screening Center.
PLC-gamma1 inh: inhibitors of human phospholipase C gamma1. purified PLC-gamma1, fluorogenic substrate, fluorescence. inhibition, % at 12.2 µM. 0.84% of 370,000 active. AID 720700; in the data active means inhibition above about 9.5%
LEDGF integ inh: blocks HIV-1 LEDGF/p75-dependent DNA integration. TR-FRET IN-LEDGF/p75 DNA integration, Eu/Cy5. inhibition, % at 3.7 µM. 0.64% of 370,000 active. AID 743269;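 active means inhibition above the screen-wide mean plus 3 SD, cut at about 13% in these data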;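 further: signal is the Cy5 over europium emission ratio at 671 and 618 nm; 0% = plate median of compound wells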
PLCb3 inh: blocks human PLC-beta3 enzyme activity | 0.18% of 370,000 active | Q01970 | Purified PLC-beta3, fluorogenic substrate, fluorescence | inhibition, % at 12.2 µM | AID 720704; in the data active means inhibition above about 11%;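 further: 0% = median of compound wells on plate and 100% = full blocker control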
UHRF1 binding: UHRF1 methyl-DNA binding inhibition; UHRF1 binding to methylated oligo, TR-FRET; inhibition, % at 4.4 µM; 0.75% of 370,000 active; in the data active means inhibition above about 21%;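 further: UHRF1 SRA domain binding a hemimethylated CpG hairpin DNA probe; 0% = median of test compound wells and 100% = reference inhibitor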
MBD2 DNA inh: blocks human MBD2 binding to methylated DNA | TR-FRET, MBD2 binding to methylated oligonucleotide | inhibition, % at 4.4 µM | 0.31% of 370,000 active | AID 686964; in the data active means inhibition above about 13%
Target sequence (Q9UBB5 whole entry, looked up): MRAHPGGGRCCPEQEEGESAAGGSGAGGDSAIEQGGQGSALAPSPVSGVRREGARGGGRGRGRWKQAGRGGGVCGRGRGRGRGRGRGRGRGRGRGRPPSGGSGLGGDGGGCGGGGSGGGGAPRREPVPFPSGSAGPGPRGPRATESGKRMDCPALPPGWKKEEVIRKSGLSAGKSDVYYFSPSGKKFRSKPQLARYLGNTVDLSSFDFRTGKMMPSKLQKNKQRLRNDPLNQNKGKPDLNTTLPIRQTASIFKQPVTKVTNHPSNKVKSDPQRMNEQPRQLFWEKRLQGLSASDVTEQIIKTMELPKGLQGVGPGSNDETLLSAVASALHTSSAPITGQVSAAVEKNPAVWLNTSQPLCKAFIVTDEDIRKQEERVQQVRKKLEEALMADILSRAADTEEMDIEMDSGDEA
An asterisk follows results filed as active; i = inactive. Sampled rows, rich in hits. Any-hit rate of the full collection: about 2.4%.

SMILES	PLC-gamma1 inh	LEDGF integ inh	PLCb3 inh	UHRF1 binding	MBD2 DNA inh
COc1ccc(NC(=O)N(CCc2c(C)[nH]c3ccccc23)Cc2cccs2)cc1OC	4	-2	-2	3	2
CCN(CC)c1nc(C(F)(F)F)nc2c1nnn2Cc1ccccc1	-2	-4	-8	39*	4
Cc1ccc([N+](=O)[O-])cc1NC(=O)/C=C/C(=O)O	1	-9	-8	40*	-6
C=C(C)c1cccc(C(C)(C)NC(=O)N2CCCCC2CC)c1 (stereo not drawn)	1	3	3	22*	7
CCCc1nc2ccc(C(=O)OC)cn2c1Cc1ccc(C)cc1	-9	6	-17	22*	10
COC(=O)C1CN(Cc2cn(CCC3OCCO3)nn2)CCS(=O)(=O)N1Cc1ccc(OC)cc1 (stereo not drawn)	-1	5	1	12	7
C=CCN1CCN(C(=O)c2cc3c(s2)CCC(CC)C3)CC1 (stereo not drawn)	9.7*	1	1	2	-1
Cc1ccc(N2C(=O)N(CC(=O)Nc3cc(Cl)ccc3C)C(=O)C2C)cc1 (stereo not drawn)	4	-4	-9	6	5
Cc1ccccc1C(=O)N=c1ccn(-c2nc3ccccc3nc2NS(=O)(=O)c2ccc(F)cc2)cc1	-7	-3	-15	21*	2
CC1CCc2sc(C(=O)NCc3ccc(F)cc3)cc2C1 (stereo not drawn)	4	0	4	-2	1
COc1cc(-c2nnc(NC(=O)c3ccc(S(=O)(=O)N4CCOCC4)cc3)o2)cc(OC)c1OC	-2	-2	-1	82*	-3
C=CCN(CC#Cc1ccc(C(F)(F)F)cc1)Cc1ccc(OC)cc1OC	4	-1	-4	4	-2
C=CCN1C(=O)[C@@H](CC(=O)NCc2ccc(C)o2)[C@]2(C(=O)OC)CCCCC=C12	3	5	1	-3	2
CCC(C)Sc1ccc([C@H]2N[C@@](C)(C(=O)OC)[C@H]3C(=O)N(CC)C(=O)[C@@H]23)cc1 (stereo partly drawn)	-3	0	-2	-3	2
COc1ccccc1NS(=O)(=O)c1cccc(C(=O)OCC(=O)NC2CC2)c1	4	0	2	-2	2
COc1ccc(-c2nc3ccc(C)cn3c2CC2CCCCC2)cc1OC	-20	1	-34	22*	9
COc1ccc2c(c1)[C@]1(C(=O)N2C)C2=C(CCCC2=O)Oc2cc(C)oc(=O)c21	5	2	4	-2	-1
COc1cc(NC(=O)Cn2c(=O)n(CC3CCCO3)c(=O)c3ccccc32)cc(OC)c1 (stereo not drawn)	-2	-1	-10	1	8
Cc1cc(C)c(S(=O)(=O)/N=C2/C=C(Sc3ncn[nH]3)C(=O)c3ccccc32)cc1C	12*	42*	-4	7	-7
COC(=O)c1ccc(/C=C/c2c(-c3ccsc3)sc3ccccc23)cc1	-52	2	-91	23*	-1
COc1cc(O)c(CCC(=O)c2ccc(OC)c(OC)c2)c(OC)c1	4	-3	2	63*	2
CCCCN1CN2Cc3cc(F)ccc3C2CS1(=O)=O (stereo not drawn)	-2	-5	-1	-4	-6
N#Cc1ccsc1NC(=O)COC(=O)CCCSc1nc2ccccc2s1	-8	1	-10	75*	8
COc1cc(C=NN2CCN(C(c3ccccc3)c3ccccc3)CC2)cc(OC)c1OC(C)=O	2	-3	1	0	2
COc1cc(/C=N/NC(=O)Cc2ccccc2)cc([N+](=O)[O-])c1O	5	-6	-2	-12	-12
SMILES	PLC-gamma1 inh	LEDGF integ inh	PLCb3 inh	UHRF1 binding	MBD2 DNA inh
Cn1cc(Cl)c(-c2n[nH]c(=S)n2-c2ccccc2)n1	2	-2	-2	2	-2
CC1CCCCC1n1c(-c2cccnc2)n[nH]c1=S (stereo not drawn)	1	0	4	72*	-1
CCOC(=O)CCCCC(=O)c1[nH]c(=O)[nH]c1CSc1nc(-c2ccccc2)c(C#N)c(=O)[nH]1	-16	15*	-11	-2	-1
CCCc1nc2c(C)cc(Br)cn2c1Cc1ccc(C)cc1	-8	-4	-20	22*	7
CC(=O)N(Cc1ccc(F)cc1)C1=C(NCCc2ccccc2)C(=O)c2ccccc2C1=O	5	23*	-56	2	1
COCCNC(=O)C(c1ccc(F)cc1)N(C(=O)CCC(=O)Nc1nccs1)c1ccc(C)cc1 (stereo not drawn)	3	4	5	21*	-1
CCCCc1c(Cc2cccc(F)c2)ncn1CCc1ccccc1OC	6	10	3	21*	5
COc1ccc(S(=O)(=O)N2CCCCCC2)cc1NC(C)C(=O)Nc1ccc(NC(C)=O)cc1 (stereo not drawn)	0	2	-3	33*	-4
CCN(CC)C(=O)CC[C@@H]1CC[C@]2(CCCN(C(=O)c3ccno3)C2)O1	1	3	1	-1	6
Fc1ccc(-c2cc(-c3nnc4sc(-c5cccs5)nn34)[nH]n2)cc1	-4	-1	-3	-1	-3
CCc1c(-c2ccccc2Br)ncn1CCc1ccccc1OC	0	-2	-3	-2	7
O=C(Cc1c[nH]c2ccccc12)Nc1ccc(Nc2cccnc2)c(-c2cc(F)cc(F)c2)c1	-10	-5	-15	-3	4
CC(=O)Nc1sc(C)c(C)c1C(=O)OCC(=O)NCc1ccc(Cl)cc1	12*	2	-4	0	0
O=C(O)c1ccccc1C1Nc2ccccc2C(=O)N1CCCN1CCOCC1 (stereo not drawn)	-24	3	-44	40*	5
N#Cc1ccc(OCCCN2CCC(C(O)(c3ccccc3)c3ccccc3)CC2)cc1	-1	-4	0	2	2
CCOC(=O)[C@]12CCC=C1N(Cc1ccccc1)C(=O)[C@H](CC(=O)NCCC(C)C)C2	-2	-3	-2	24*	-3
C[C@H](CCC(=O)N(c1ccccc1)c1ccccc1)CC1CCCCC1	-1	-3	3	-1	-1
C#CCN1C(=O)S/C(=C\c2ccc(-c3ccc(C(=O)O)cc3C)o2)C1=O	-118	9	-163	41*	12
COc1cccc(NC(=O)Nc2c(-c3ccc(C(F)(F)F)cc3)nc3ncccn23)c1	-160	3	-210	-3	3
Cc1ccc(CNCCNCCO)s1	0	-4	-4	22*	12
COC(=O)[C@]12C[C@H](CC(=O)NCC3CCCCC3)C(=O)N(Cc3ccc(Cl)cc3Cl)C1=C[C@H](C(C)C)O[C@@H]2C1CC1	3	4	2	5	-2
C=C(C)c1cccc(C(C)(C)NC(=O)N2CCN(CC)CC2)c1	6	-2	5	1	-4
C/C(C=NNC(=O)CSc1nnc(-c2ccccc2)n1-c1ccc(C)cc1)=C\c1ccco1	-1	8	-11	-6	-6
